Tcruzi prolif – T. cruzi intracellular proliferation inhibitors, primary screen, cell-based, beta-gal Tulahuen parasites, NIH3T3 host, luminescence; inhibition, % at 8.34 µM; AID 624255, 2012; T. cruzi beta-gal in NIH3T3, GalScreen luminescence, 90 h; actives 5.9% (n = 77,000);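 active = mean inhibition above about 93%, with at least 55% of replicates each passing it, limit read from the data, passing the limit was not always enough; inconclusive = only one of those two conditions holds; inactive = neither condition holds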
C diff HTS – C. difficile growth inhibitors, primary screen, HTS | actives 0.25% (n = 86,000) | growth activity, negative = inhibition, % at 16 µg/mL (by protocol) | Clostridium difficile clinical isolate growth, OD600, 24 h; active compounds read low | AID 1259249, 2017;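 active = mean growth activity at or below -80% and every replicate also at or below -80%; inconclusive = mean at or below -80% but some replicate above -80%; inactive = mean growth activity above -80%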
Pf Dd2 inh – P. falciparum Dd2 growth inhibitors, primary screen, SYBR Green fluorescence, single dose replicates; activity change, % at 10 µM; actives 2.3% (n = 94,000); AID 1159554, 2015; 72 h; active compounds read low; in the data active = activity change below about -80%; inconclusive = no clear call, values can overlap the other calls
A number is an active result; i = inactive; ? = inconclusive; nt = no result given; ! = not confirmed by another sample. Compounds with a hit are over-represented: about 6.7% of the library has one in this group of screens.

SMILES | Tcruzi prolif | C diff HTS | Pf Dd2 inh
COc1ccc2c3c([nH]c2c1)[C@@H](CO)N(Cc1cc(F)ccc1F)CC31CN(C(=O)CN(C)C)C1 | nt | i | -87
C[C@H]1CN([C@@H](C)CO)C(=O)CCCn2nncc2CO[C@H]1CN(C)S(=O)(=O)c1cccc(F)c1 | i | i | i
C[C@@H]1CCCCO[C@H](CN(C)Cc2ccc(C(F)(F)F)cc2)[C@@H](C)CN([C@@H](C)CO)C(=O)c2cc(NC(=O)Nc3cccc4ccccc34)ccc2O1 | i | i | i
C/C=C/c1ccc([C@@H]2[C@@H](CO)N(c3nc(CC)cs3)[C@H]2C#N)cc1 | i | i | i
C[C@H](CO)N1C[C@H](C)[C@@H](CN(C)C(=O)Nc2ccc(C(F)(F)F)cc2)OCCCC[C@H](C)Oc2ccc(NS(=O)(=O)c3ccc(F)cc3)cc2C1=O | i | i | i
Cc1ccc(S(=O)(=O)N(C)C[C@H]2OCCCC[C@H](C)Oc3ccc(NS(=O)(=O)c4ccc(F)cc4)cc3C(=O)N([C@@H](C)CO)C[C@H]2C)cc1 | 115.2 | i | -82.1
C[C@@H]1CCCCO[C@H](CN(C)Cc2ccncc2)[C@@H](C)CN([C@@H](C)CO)C(=O)c2cc(NC(=O)C3CCCCC3)ccc2O1 | i | i | -84.9
C[C@@H]1CN([C@@H](C)CO)C(=O)c2cc(NS(=O)(=O)c3cccs3)ccc2O[C@@H]1CN(C)S(=O)(=O)c1cn(C)cn1 | i | i | i
CN(C)c1ccc2c(c1)[C@@H]1C[C@@H](CC(=O)NCc3ccc(Oc4ccccc4)cc3)O[C@@H](CO)[C@@H]1O2 | 127 | i | ?
O=C(C[C@@H]1C[C@@H]2c3cc(NC(=O)Nc4ccccc4)ccc3O[C@@H]2[C@H](CO)O1)NCc1ccccc1 | i | i | i
O=C(C[C@@H]1CC[C@@H]2[C@H](COC[C@H](O)CN2C(=O)Nc2ccc(Cl)c(Cl)c2)O1)NC1CCC1 | i | -101! | nt
N#C[C@H]1[C@@H](c2ccc(C#Cc3ccc(F)cc3)cc2)[C@H](CO)N1C(=O)C1CC1 | i | i | i
O=C(C[C@@H]1CC[C@H]2[C@@H](COC[C@@H](O)CN2CCC(F)(F)F)O1)NCC1CCCCC1 | i | i | i
O=C(C[C@H]1CC[C@@H]2[C@H](COC[C@H](O)CN2C(=O)Nc2ccc(C(F)(F)F)cc2)O1)NC1Cc2ccccc2C1 | i | -100! | i
CN1C(=O)c2cc(NC(=O)c3cscn3)ccc2OC[C@@H]2O[C@@H](CC(=O)N3CCOCC3)CC[C@H]21 | i | i | i
COCC(=O)N1[C@H](CO)[C@H](c2ccccc2)C12CN(C(=O)c1cccc(F)c1)C2 | nt | i | i
C[C@H](CO)N1C[C@H](C)[C@@H](CN(C)Cc2ccc(Oc3ccccc3)cc2)Oc2ccc(NC(=O)Cc3cn(C)c4ccccc34)cc2C1=O | i | i | -84
C[C@@H]1CN([C@@H](C)CO)C(=O)c2cc(NC(=O)c3ccncc3)ccc2O[C@@H](C)CCCCO[C@H]1CN(C)Cc1ccc(C(F)(F)F)cc1 | i | i | -81.1
C[C@@H]1CCCCO[C@H](CN(C)C(=O)Nc2ccccc2)[C@@H](C)CN([C@@H](C)CO)C(=O)c2cc(NS(=O)(=O)c3ccc(Cl)cc3)ccc2O1 | i | i | -89
CC(C)NC(=O)N1[C@H](C#N)[C@H](c2ccccc2-c2ccc(F)cc2)[C@@H]1CO | nt | i | -90
C[C@@H]1CN([C@H](C)CO)C(=O)c2cc(NC(=O)Nc3cccc4ccccc34)ccc2O[C@@H](C)CCCCO[C@@H]1CN(C)C(=O)C1CCCCC1 | i | i | -91
CCCNC(=O)N1CC2(CCN(Cc3cccc(OC)c3)CC2)c2c([nH]c3cc(OC)ccc23)[C@@H]1CO | nt | i | i
C[C@H]1CN([C@@H](C)CO)C(=O)c2cc(-c3ccc(C#N)cc3)cnc2O[C@H]1CN(C)C(=O)Nc1ccccc1 | i | i | i
CCC(=O)Nc1ccc2c(c1)C(=O)N(C)[C@@H]1CC[C@H](CC(=O)NCc3ccccc3)O[C@@H]1CO2 | i | i | i
CCCC(=O)N1CCC2(CC1)CN(C(=O)CN1CCOCC1)[C@@H](CO)c1c2c2ccc(OC)cc2n1C | nt | nt | i
SMILES | Tcruzi prolif | C diff HTS | Pf Dd2 inh
CC(C)CC#Cc1ccc([C@@H]2[C@H](CO)N3CCCCN(C(=O)NC4CCCC4)C[C@@H]23)cc1 | i | i | i
CC(=O)N1[C@@H]2Cn3c(ccc(C4=CCCCC4)c3=O)[C@H]1[C@@H](C(=O)N[C@H](C)c1ccccc1)[C@@H]2CO | i | i | nt
CO[C@H]1CN(C)C(=O)c2ccc(NC(=O)c3nc4ccccc4s3)cc2OC[C@@H](C)N(Cc2ccncc2)C[C@H]1C | nt | nt | i
C[C@H]1CN([C@@H](C)CO)C(=O)c2cccc(NC(=O)CCCCCC(=O)Nc3ccccc3N)c2O[C@@H]1CN(C)Cc1ccc(Cl)c(Cl)c1 | nt | i | -92
CCc1csc(N2[C@H](C#N)[C@H](c3ccc(C#Cc4ccc(F)cc4)cc3)[C@H]2CO)n1 | i | i | i
CCC(=O)Nc1ccc2c(c1)C(=O)N(C)[C@H]1CC[C@H](CC(=O)O)O[C@@H]1CO2 | i | i | i
COc1ccc2c3c(n(C)c2c1)[C@H](CO)N(C(=O)Cc1ccccn1)CC31CN(C)C1 | nt | i | i
C/C=C/c1cnc2c(c1)C(=O)N([C@@H](C)CO)C[C@H](C)[C@@H](CN(C)C(=O)C1CCC1)O2 | i | nt | i
COc1cccc(NC(=O)N2[C@@H]3CNC[C@H]2C3c2ccc(/C=C/c3ccccc3)cc2)c1 (stereo partly drawn) | nt | -98! | i
COc1ccc(C#Cc2ccc3c(c2)O[C@@H](CN(C)C)[C@@H](C)CN([C@@H](C)CO)S3(=O)=O)cc1 | i | i | i
Cc1ccc(S(=O)(=O)N(C)C[C@@H]2OCCCC[C@H](C)Oc3ccc(NS(=O)(=O)c4ccc(Cl)cc4)cc3C(=O)N([C@H](C)CO)C[C@@H]2C)cc1 | 108.0 | i | i
O=S(=O)(Cc1ccccc1)N1CCCCN2[C@@H](CO)[C@@H](c3ccc(-c4cncnc4)cc3)[C@@H]2C1 | i | i | i
Cn1cnc(S(=O)(=O)N2CCCCN3[C@@H](CO)[C@H](c4ccc(-c5ccccc5F)cc4)[C@@H]3C2)c1 | i | i | i
CCNC(=O)C[C@@H]1CC[C@@H]2[C@H](COC[C@@H](O)CN2C(=O)Nc2ccc(C(F)(F)F)cc2)O1 | i | -94! | i
C[C@@H]1CN([C@H](C)CO)C(=O)c2cccc(NC(=O)CCCCCC(=O)Nc3ccccc3N)c2O[C@H]1CN(C)Cc1ccc(Cl)c(Cl)c1 | nt | i | -86
COc1ccc(S(=O)(=O)Nc2ccc3c(c2)CC(=O)N([C@@H](C)CO)C[C@H](C)[C@@H](CN(C)Cc2ccccc2)O3)cc1 | i | i | i
C[C@H]1CN([C@@H](C)CO)C(=O)c2cc(NC(=O)CCCCCC(=O)Nc3ccccc3N)ccc2O[C@@H]1CN(C)Cc1ccc2c(c1)OCO2 | nt | i | i
COCC(=O)N(C)C[C@@H]1Oc2cc(C#CC(C)(C)O)ccc2S(=O)(=O)N([C@H](C)CO)C[C@@H]1C | nt | i | i

Screens deposited in PubChem BioAssay by Broad Institute.
